One assay addresses CEACAM7. Put plainly: pooled miR-30 sensor sort-seq; sequence = guide strand. Particulars: shRNA.
With TAGAATTGTCTGGTTACTTCTT, the sensor-assay potency score (higher = more potent) is -0.107.

Take ATATCCTATAATTCGATAGTTG: the sensor-assay potency score (higher = more potent) was -1.04.

Take TTATATTTTTTACATATCCTAT: the sensor-assay potency score (higher = more potent) is -0.681.

As for TTCTTTTATAACGTGTAGGGTA, the sensor-assay potency score (higher = more potent) was -0.399.

AACTCTAACAGGGACCACCGTG: the sensor-assay potency score (higher = more potent) was -1.13.

For the sequence AAGATTTTCTTTTATAACGTGT, the sensor-assay potency score (higher = more potent) is 0.163.

Take TATAATTCGATAGTTGGCATGC: the sensor-assay potency score (higher = more potent) is -0.121.

Consider TCGATAGTTGGCATGCACCCTT, for which the sensor-assay potency score (higher = more potent) was -0.656.

As to AATCATGATGCTGACAGCGGTC, the sensor-assay potency score (higher = more potent) is -0.463.

Regarding TGACTCATAGCGGACATTCAGG, the sensor-assay potency score (higher = more potent) was -0.817.

On to TAAAACCACAATATCTTTGTTC, for which the sensor-assay potency score (higher = more potent) stood at 0.0103.

In the case of TATCCTATAATTCGATAGTTGG, the sensor-assay potency score (higher = more potent) is -0.535.

With TATTGTCTCTCGACCGTTGTGT, the sensor-assay potency score (higher = more potent) is 0.904.

A further assay has as its target CELA2A. The assay is described as above. Conditions: shRNA.
TTGTGGTAGTAGTTGCAGCCGA: the sensor-assay potency score (higher = more potent) is -0.632.

On to TTATATTATTTTCCTTCTGTGA, for which the sensor-assay potency score (higher = more potent) was -1.25.

Consider TGTGGTAGTAGTTGCAGCCGAG, for which the sensor-assay potency score (higher = more potent) was -0.0375.

AATCTTAGAGACACTGACTGCC had a sensor-assay potency score (higher = more potent) of 0.508.

As to TTGCAGCTGGAGATCACGCCAT, the sensor-assay potency score (higher = more potent) is -0.881.

With TTCTTCACCGCCAACCACCCTA, the sensor-assay potency score (higher = more potent) was -0.855.

For the sequence ATACTGGTTTTCACGCTGCTGC, the sensor-assay potency score (higher = more potent) was -1.06.

Regarding TACCACTTGCCATTGGAGCTGT, the sensor-assay potency score (higher = more potent) was determined as 0.0148.

As to ATGTAATTGGAGACCCGCGTGA, the sensor-assay potency score (higher = more potent) is -0.77.

As for TAGTAGTTGCAGCCGAGGCGAG, the sensor-assay potency score (higher = more potent) is -1.3.

As to TCTTAGAGACACTGACTGCCAG, the sensor-assay potency score (higher = more potent) is -0.61.

Turning to TTGGTTGGAGTTCCAGTCCTTG, the sensor-assay potency score (higher = more potent) was -0.732.

The target in another assay is CENPE. The assay is described as above. Conditions: shRNA.
TTGTGTGGTAGGATTAACCTGG yielded a sensor-assay potency score (higher = more potent) of 0.117.

For TTGTCTTGTATCTCTTTCCTCA, the sensor-assay potency score (higher = more potent) was 0.236.

TATTTCACACATTTTCTCCTGA registered a sensor-assay potency score (higher = more potent) of 0.76.

As for TTGAGTATCTATATTCATGTTA, the sensor-assay potency score (higher = more potent) was determined as 0.243.

With TAGCTGTTCATTTTGCTGCTTT, the sensor-assay potency score (higher = more potent) is -0.023.

Turning to TTGACATCTTTTTTTAACGTAA, the sensor-assay potency score (higher = more potent) was -0.388.

Sequence TTTGTCAATAGTTTCCTGCTGC yielded a sensor-assay potency score (higher = more potent) of 0.514.

TTGAGAGTCTATGTATTCCTGT displayed a sensor-assay potency score (higher = more potent) of 0.505.

Sequence TTACTTGGTGGTTCTGTCGGTC came in with a sensor-assay potency score (higher = more potent) of 0.00856.

On to TTTGCTTGTATGTAGTTGCAAG, for which the sensor-assay potency score (higher = more potent) is -0.96.

With TGTAGTATCTGAGTCAACCTTA, the sensor-assay potency score (higher = more potent) is 0.878.

As to TAGCTCTTGATGTAACATGAGG, the sensor-assay potency score (higher = more potent) is -1.24.

In turn, TAACACTCTCTAACATTTGTTG displayed a sensor-assay potency score (higher = more potent) of 0.0489.

On to TTGAGTGTCTCCTCTACTCTTC, for which the sensor-assay potency score (higher = more potent) is -0.033.

For TTTATTTTTGTAACATAGCTTA, the sensor-assay potency score (higher = more potent) was -0.197.

Source of the values: the OligoGym collection.
Also: reference of the scale not given here.
